Results reported in PubChem BioAssay (EPA / NIEHS).
Records with an inconclusive call do not appear. Activity calls are given as the source filed them. The calls were made as follows: active = hit-call score of the fitted dose curve at least 0.9, where 1 is the maximum; inconclusive = response in the unintended direction; inactive = score below 0.9.

tested on: bovine Angiotensin II Receptor Type 2 (AT2), gene 407157; assay: NVS_GPCR_bAT2: NovaScreen (NVS) G Protein-Coupled Receptor Assay for bovine Angiotensin II Receptor Type 2 (AT2) (AID 2283240)
Procedure: NVS_GPCR_bAT2 is a biochemical, single-readout assay that uses extracted gene-proteins from Bovine cerebellar membranes in a tissue-based cell-free assay. Measurements were taken 1 hour after chemical dosing in a 96-well plate.NVS_GPCR_bAT2 is one of one assay component(s) measured or calculated from the NVS_GPCR_bAT2 assay. It is designed to make measurements of radioligand binding, a form of binding reporter, as detected with scintillation counting signals by Filter-based radiodetection technology.Data from the assay component NVS_GPCR_bAT2 was analyzed into 1 assay endpoint. This assay endpoint, NVS_GPCR_bAT2, was analyzed in the positive analysis fitting direction relative to DMSO as the negative control and baseline of activity. Using a type of binding reporter, loss-of-signal activity can be used to understand changes in the binding as they relate to the gene AGTR2. Furthermore, this assay endpoint can be referred to as a primary readout, because the performed assay has only produced 1 assay endpoint. To generalize the intended target to other relatable targets, this assay endpoint is annotated to the gpcr intended target family, where the subfamily is rhodopsin-like receptor.
Binding assays used specific radioligands (tritiated, iodinated) with non-radioactive competitive displacement ligands in agonist or antagonist protocols (as indicated) and various reference compounds and inhibitors to titrate specific binding to receptors and transporters. Most enzyme assays (CYPs, kinases, phosphatases, proteases, HDACs) used recombinant protein and specific substrates (fluorescence mostly, some colorimetric and radioactive) and inhibitors, followed by a biochemical separation of substrate and product. All assays for the biochemical HTS were initially run in duplicate at a single concentration (10 uM for CYP450 assays and 25 uM for all others). […]

SMILES	outcome	AC50
CNS(=O)(=O)c1cc(C(=O)N2CCC(CCN3C4CCC3CC(n3c(C)nc5ccccc53)C4)(c3cccc(F)c3)CC2)c(Cl)cc1F (stereo not drawn)	inactive	–
O=C(NS(=O)(=O)/C=C/c1ccccc1)c1ccc(F)cc1Cl	–	15 µM (active)
COc1ccc(/C=C/S(=O)(=O)NC(=O)c2ccc(C)cc2Cl)cc1	–	15.2 µM (active)
